High-throughput results as filed in PubChem BioAssay.
KB-V1 MDR tox – qHTS assay for MDR1-selective chemotherapeutics: Primary screen using the drug-selected MDR subline cells KB-V1 | KB-V1 MDR cells viability, CellTiter-Glo, 72 h | Potency, µM (top dose mostly 46.1 µM), actives largely listed as cytotoxic | 400,000 tested, 3.4% active; further: nearly all actives have a fitted effect of over 60% in size
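Potencies derive from concentration-effect curves fitted to normalized luminescence (CellTiter-Glo) of KB-V1 cells treated for 72 h at 37 degrees C in phenol-red-free DMEM containing 10% FBS.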
TDP1 cell noCPT – qHTS for Inhibitors of human tyrosyl-DNA phosphodiesterase 1 (TDP1): qHTS in cells in absence of CPT; Potency, µM (doses to about 46.2 µM), for inactives: at the top dose activity change, negative = growth inhibition, most hits filed as inhibitors; 420,000 tested, 15% active; AID 686978, 2013; DT40 Tdp1-/- hTDP1 cells, no CPT, ATP luminescence, 48 h; further: nearly all actives have a fitted effect of over 55% in size
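Camptothecin absent (DMSO only). Human TDP1-complemented DT40 knockout cells, 400 cells/well, 37 °C for minimum 48 hr; ATP measured via CellTiter-Glo, 30 min dark incubation, luminescence.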
KB-3-1 cytotox – qHTS assay for MDR1-selective chemotherapeutics: Primary screen using the parental adenocarcinoma cell KB-3-1. AID 1347075, 2019. KB-3-1 viability, CellTiter-Glo ATP luminescence, 72 h. 400,000 tested, 1.4% active. Potency, µM (highest dose often 46.1 µM), hits mostly cytotoxic; further: nearly all actives have a fitted effect of over 60% in size
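Screening of KB-3-1 cells (DMEM, 10% FBS, phenol-red free) ran from lowest to highest compound concentration; after 72 h at 37 °C viability was read luminescently and curves fitted.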
HT1080 IDH1KD tx – qHTS for induction of synthetic lethality in tumor cells producing 2HG: qHTS for the HT-1080-IDH1KD cell line | AID 686971, 2013 | 360,000 tested, 2% active | HT-1080 IDH1 knockdown viability, ATP luminescence, 48 h | Potency, µM (highest dose often 46.1 µM), inactives show top-dose activity, negative = toxicity, most hits filed as cytotoxic;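 further: 0% = DMSO wells and -100% = cell-free medium wells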
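Assay cells: HT-1080 with IDH1 knockdown, 750 per well, RPMI/5% FBS. Exposure: 48 h at 37 °C following 2 h pre-incubation. Read: CellTiter-Glo luminescence; fitted concentration-response, curve class assigned.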
HT1080NT lethal – qHTS for induction of synthetic lethality in tumor cells producing 2HG: qHTS for the HT-1080-NT fibrosarcoma cell line. HT-1080-NT fibrosarcoma viability, CellTiter-Glo ATP luminescence, 48 h. 360,000 tested, 1.6% active. Potency, µM (doses to about 46.1 µM), for inactives: at the highest dose activity, negative = less viability, hits mostly cytotoxic;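 further: NT is the 2HG producing partner of a matched IDH1 knockdown line; 0% = DMSO-treated cells and -100% = media-only wells without cells; nearly all actives have a fitted effect of over 55% in size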
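Viability of the 2HG-overproducing fibrosarcoma line after 48 hours of compound exposure at 37 degrees C was determined by luminescence with CellTiter-Glo, and concentration-effect curves were then fitted and categorized.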
DT40 TDP1 CPT – qHTS for Inhibitors of human tyrosyl-DNA phosphodiesterase 1 (TDP1): qHTS in cells in presence of CPT | chicken DT40 Tdp1-/-;hTDP1 cells + 20 nM CPT, ATP luminescence, 48 h | Potency, µM (titrated, usually from 46.2 µM), for inactives: top-dose activity change, negative = growth inhibition, usual class: inhibitors | 420,000 tested, 12% active; further: nearly all actives have a fitted effect of over 55% in size
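Chicken DT40 Tdp1-/- cells complemented with human TDP1, 400 cells/well, exposed to compounds plus 20 nM camptothecin for at least 48 h at 37 C; viability read as ATP content by CellTiter-Glo luminescence.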
* marks the source's active call; other numbers are inactive results. In the library only some 19% were active in any assay of this set; here they are far more common. The call rests on the fitted dose curve; in most records, active means well fitted curve in the direction sought with a large enough effect; inconclusive means small, poorly fitted or top-dose-only effect, or another doubt; inactive means no such curve, though single readings can be large; an effect the other way counts as inactive or inconclusive. Unless noted, on the % scale 0 is the no-effect control and ±100 the full control effect; potency means the concentration at half of the fitted maximal effect.

For Cc1ccc2onc(CC(=O)Nc3cc(F)ccc3F)c2c1 the results were TDP1 cell noCPT -29.9% and DT40 TDP1 CPT -14.0%.
`CCCc1ccc(C2Sc3ccccc3NC3=C2C(=O)c2ccccc23)cc1` (configuration not stated) gave KB-V1 MDR tox inactive, TDP1 cell noCPT 14.6µM*, KB-3-1 cytotox inconclusive and DT40 TDP1 CPT inconclusive.
FC(F)(F)c1nnc(-c2ccccc2)nc1N1CCOCC1 was read as KB-V1 MDR tox inconclusive, TDP1 cell noCPT -9.6%, KB-3-1 cytotox inactive, HT1080 IDH1KD tx 0.4%, HT1080NT lethal -2.9% and DT40 TDP1 CPT -1.8%.
Screening CCCCCc1ccc(OCCC[n+]2ccccc2)c(CCCCC)c1 returned KB-V1 MDR tox inactive, TDP1 cell noCPT 1.03µM*, KB-3-1 cytotox 11.6µM*, HT1080 IDH1KD tx 5.17µM*, HT1080NT lethal 3.66µM* and DT40 TDP1 CPT 0.651µM*.
For O=C(CSc1cn(CC(=O)N2CCCC2)c2ccccc12)Nc1ccc(Cl)cc1 the results were KB-V1 MDR tox inactive, TDP1 cell noCPT inconclusive, KB-3-1 cytotox inactive and DT40 TDP1 CPT inconclusive.
For Cn1c(=NC(=O)c2ccc(S(=O)(=O)N3CCCc4ccccc43)cc2)sc2cc(S(C)(=O)=O)ccc21 the results were KB-V1 MDR tox 3.66µM*, TDP1 cell noCPT -12.2%, KB-3-1 cytotox inactive, HT1080 IDH1KD tx 0.0%, HT1080NT lethal 2.6% and DT40 TDP1 CPT -2.8%.
`CCOC(=O)CN(c1cc([N+](=O)[O-])ccc1OC)S(C)(=O)=O` gave KB-V1 MDR tox inactive, TDP1 cell noCPT -2.1%, KB-3-1 cytotox inactive, HT1080 IDH1KD tx 12.0%, HT1080NT lethal -1.2% and DT40 TDP1 CPT 1.2%.
`Cc1cccnc1C(NC(=O)C1CCN(Cc2ccc(Cl)cc2)CC1)c1ccccc1` (configuration not stated) gave KB-V1 MDR tox inactive, TDP1 cell noCPT 16.4µM*, KB-3-1 cytotox inactive, HT1080 IDH1KD tx inconclusive, HT1080NT lethal inconclusive and DT40 TDP1 CPT 16.4µM*.
`Cn1c2ccccc2c2cc(/C=N/NC(=O)c3ccccc3F)ccc21` gave KB-V1 MDR tox inactive, TDP1 cell noCPT inconclusive, KB-3-1 cytotox inactive, HT1080 IDH1KD tx 18.4µM*, HT1080NT lethal inconclusive and DT40 TDP1 CPT 23.1µM*.
`COc1ccc(-c2c(C)nc(N)nc2-c2ccc(OCc3ccc(C)cc3)cc2O)cc1OC` gave KB-V1 MDR tox 2.31µM*, TDP1 cell noCPT 5.8µM*, KB-3-1 cytotox inactive, HT1080 IDH1KD tx -14.1%, HT1080NT lethal -4.9% and DT40 TDP1 CPT inconclusive.
O=C(/C=C/c1ccccc1O)c1ccccc1 was read as KB-V1 MDR tox inactive, TDP1 cell noCPT 14.6µM*, KB-3-1 cytotox inactive, HT1080 IDH1KD tx -14.4%, HT1080NT lethal 21.8% and DT40 TDP1 CPT 20.6µM*.
